# In PubChem BioAssay AID1159580 (chemical genetic matrix, 2015):
# About 2,000 (36%) of roughly 5,500 compounds were called active. Roughly 18% stayed inconclusive and do not appear here. This is one part of the list. A number with no mark means an inactive call. Cut-off read from the data, not from the text of the source: active = normalized growth mostly below about 0.91 (no sharp cut-off); inconclusive = no clear call, values can overlap the other calls; inactive = mostly above about 0.92.
# Test: chemical genetic growth profiling, strain panel (AID 1159580);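 note: tested at 20 µM; growth read once vehicle control cultures reached saturation at 30 °C; 1 = growth at the plate median or of vehicle wells; lower values mean less growth of the strain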
# Conditions: S. cerevisiae deletion strains, growth OD
smiles,measurement,setting,value
COc1ccc(C=CC(=O)c2ccc(O)cc2O)cc1OC,normalized growth,"locus YAL021C, strain ccr4, hits give low values",0.908
same,normalized growth,"locus YAL026C, strain drs2, hits give low values",0.876 (active)
same,normalized growth,"locus YAL030W, strain snc1, hits give low values",0.964
same,normalized growth,"locus YBL061C, strain skt5, hits give low values",0.811 (active)
same,normalized growth,"locus YBR009C, strain hhf1, hits give low values",0.867 (active)
same,normalized growth,"locus YBR023C, strain chs3, hits give low values",0.797 (active)
same,normalized growth,"locus YBR171W, strain sec66, hits give low values",0.965
same,normalized growth,"locus YBR231C, strain swc5, hits give low values",0.86 (active)
same,normalized growth,"locus YBR279W, strain paf1, hits give low values",0.879 (active)
same,normalized growth,"locus YCL011C, strain gbp2, hits give low values",0.934
same,normalized growth,"locus YCL016C, strain dcc1, hits give low values",0.936
same,normalized growth,"locus YCL061C, strain MRC1, hits give low values",0.976
same,normalized growth,"locus YCL069W, strain vba3, hits give low values",0.975
same,normalized growth,"locus YCR088W, strain abp1, hits give low values",0.982
same,normalized growth,"locus YDL005C, strain med2, hits give low values",0.983
same,normalized growth,"locus YDL040C, strain nat1, hits give low values",0.984
same,normalized growth,"locus YDR001C, strain nth1, hits give low values",0.971
same,normalized growth,"locus YDR069C, strain doa4, hits give low values",0.953
same,normalized growth,"locus YDR137W, strain rgp1, hits give low values",0.59 (active)
same,normalized growth,"locus YDR159W, strain sac3, hits give low values",0.893
same,normalized growth,"locus YDR195W, strain ref2",1.16 [resistant] (active)
same,normalized growth,"locus YDR297W, strain sur2, hits give low values",0.968
same,normalized growth,"locus YDR334W, strain swr1, hits give low values",0.974
same,normalized growth,"locus YDR335W, strain msn5, hits give low values",0.973
same,normalized growth,"locus YDR392W, strain spt3, hits give low values",0.361 (active)
same,normalized growth,"locus YEL003W, strain gim4, hits give low values",0.936
same,normalized growth,"locus YEL037C, strain rad23, hits give low values",0.983
same,normalized growth,"locus YEL061C, strain CIN8 (second series), hits give low values",0.977
same,normalized growth,"locus YER015W, strain faa2, hits give low values",0.965
same,normalized growth,"locus YER016W, strain bim1, hits give low values",0.979
same,normalized growth,"locus YER111C, strain swi4, hits give low values",0.994
same,normalized growth,"locus YER155C, strain BEM2 (second series), hits give low values",0.696 (active)
same,normalized growth,"locus YFR010W, strain ubp6, hits give low values",0.96
same,normalized growth,"locus YGL167C, strain pmr1, hits give low values",0.961
same,normalized growth,"locus YGL173C, strain kem1, hits give low values",0.972
same,normalized growth,"locus YGL227W, strain vid30, hits give low values",0.987
same,normalized growth,"locus YGL240W, strain doc1, hits give low values",0.893
same,normalized growth,"locus YGL253W, strain hxk2, hits give low values",0.862 (active)
same,normalized growth,"locus YHR013C, strain ard1, hits give low values",0.842 (active)
same,normalized growth,"locus YHR027C, strain rpn1, hits give low values",0.982
same,normalized growth,"locus YHR142W, strain chs7, hits give low values",0.645 (active)
same,normalized growth,"locus YJL092W, strain hpr5, hits give low values",0.972
same,normalized growth,"locus YJL095W, strain BCK1 (second series), hits give low values",0.863 (active)
same,normalized growth,"locus YJL115W, strain asf1, hits give low values",0.989
same,normalized growth,"locus YJL129C, strain trk1, hits give low values",0.818 (active)
same,normalized growth,"locus YJL154C, strain vps35, hits give low values",0.998
same,normalized growth,"locus YJL164C, strain tpk1, hits give low values",0.859 (active)
same,normalized growth,"locus YJL166W, strain qcr8, hits give low values",0.83 (active)
same,normalized growth,"locus YJL187C, strain SWE1, hits give low values",0.929
same,normalized growth,"locus YKL160W, strain elf1, hits give low values",0.83 (active)
same,normalized growth,"locus YKR026C, strain gcn3, hits give low values",0.976
same,normalized growth,"locus YKR091W, strain srl3, hits give low values",0.989
same,normalized growth,"locus YLL001W, strain dnm1, hits give low values",0.935
same,normalized growth,"locus YLL026W, hits give low values",0.914 (active)
same,normalized growth,"locus YLL041C, strain sdh2, hits give low values",0.978
same,normalized growth,"locus YLR027C, strain aat2, hits give low values",0.886 (active)
same,normalized growth,"locus YLR221C, strain rsa3, hits give low values",0.855 (active)
same,normalized growth,"locus YLR258W, strain gsy2, hits give low values",0.914 (active)
same,normalized growth,"locus YLR262C, strain YPT6 (second series), hits give low values",0.65 (active)
same,normalized growth,"locus YLR320W, strain mms22, hits give low values",0.732 (active)
same,normalized growth,"locus YLR342W, strain FKS1, hits give low values",0.96
same,normalized growth,"locus YLR357W, strain rsc2, hits give low values",0.992
same,normalized growth,"locus YLR370C, strain arc18, hits give low values",0.929
same,normalized growth,"locus YLR384C, strain iki3, hits give low values",0.995
same,normalized growth,"locus YML120C, strain ndi1, hits give low values",0.833 (active)
same,normalized growth,"locus YMR058W, strain fet3, hits give low values",0.908
same,normalized growth,"locus YMR125W, strain sto1, hits give low values",0.933
same,normalized growth,"locus YMR129W, hits give low values",0.98
same,normalized growth,"locus YMR205C, strain PFK2, hits give low values",0.759 (active)
same,normalized growth,"locus YMR231W, strain pep5, hits give low values",0.996
same,normalized growth,"locus YNL071W, strain lat1, hits give low values",0.666 (active)
same,normalized growth,"locus YNL209W, strain ssb2, hits give low values",0.958
same,normalized growth,"locus YNL248C, strain rpa49, hits give low values",0.935
same,normalized growth,"locus YNL322C, strain KRE1 (second series), hits give low values",0.996
same,normalized growth,"locus YNR049C, strain mso1, hits give low values",0.974
same,normalized growth,"locus YOR001W, strain rrp6, hits give low values",0.87 (active)
same,normalized growth,"locus YOR070C, strain gyp1, hits give low values",0.883 (active)
same,normalized growth,"locus YOR080W, strain dia2, hits give low values",0.991
same,normalized growth,"locus YOR083W, strain WHI5, hits give low values",0.835 (active)
same,normalized growth,"locus YOR106W, strain vam3, hits give low values",0.814 (active)
same,normalized growth,"locus YOR265W, strain rbl2, hits give low values",0.969
same,normalized growth,"locus YOR270C, strain vph1, hits give low values",0.653 (active)
same,normalized growth,"locus YOR290C, strain snf2, hits give low values",0.767 (active)
same,normalized growth,"locus YPL051W, strain arl3, hits give low values",0.768 (active)
same,normalized growth,"locus YPL078C, strain atp4, hits give low values",0.828 (active)
same,normalized growth,"locus YPL106C, strain sse1, hits give low values",0.881
same,normalized growth,"locus YPL240C, strain hsp82, hits give low values",0.973
